Measurements reported in the supplement of paper PMC4466140.

B1: unnamed (peptide)
chain: KKIRLIFTYPSTVGR

The binders below were run against AgAbp1 (assay: SPOT peptide array binding signal intensity (averaged, normalized) (arbitrary units (background-subtracted, floor 0; scale differs between SH3 domains)); higher = stronger binding of the SH3 domain to the peptide).
Summary of the method: (§1)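 Binding signal is given in arbitrary units that differ between domains and is the normalized, background-subtracted spot intensity averaged across replicates. Each GST-SH3 fusion from one of four yeast species was made in E. coli BL21(DE3), purified on glutathione Sepharose and incubated at 10 μg/ml overnight at 4°C on cellulose-bound synthetic 15-mer peptides in which cysteines were replaced by serines. Detection used anti-GST antibody, an HRP anti-mouse secondary and luminol, followed by imaging and Genespotter quantification.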

Row | Binder | SPOT peptide array binding signal intensity
1 | B1 | 11

What follows are binders tested against AgBbc1 in the same assay as above.
Summary of the method: as §1

Row | Binder | SPOT peptide array binding signal intensity
2 | B1 | 22.8

These binders were tested against AgBem1-D1 in the same assay as above.
Summary of the method: as §1

Row | Binder | SPOT peptide array binding signal intensity
3 | B1 | 241

Each binder was assayed against AgBzz1-D1 in the same assay as above.
Summary of the method: as §1

Row | Binder | SPOT peptide array binding signal intensity
4 | B1 | 22.5

What follows are binders tested against AgBzz1-D2 in the same assay as above.
Summary of the method: as §1

Row | Binder | SPOT peptide array binding signal intensity
5 | B1 | 50

Each binder was assayed against AgCyk3 in the same assay as above.
Summary of the method: as §1

Row | Binder | SPOT peptide array binding signal intensity
6 | B1 | 49

What follows are binders tested against AgFus1 in the same assay as above.
Summary of the method: as §1

Row | Binder | SPOT peptide array binding signal intensity
7 | B1 | 2480

The binders below were run against AgHof1 in the same assay as above.
Summary of the method: as §1

Row | Binder | SPOT peptide array binding signal intensity
8 | B1 | 47

Each binder was assayed against AgHse1 in the same assay as above.
Summary of the method: as §1

Row | Binder | SPOT peptide array binding signal intensity
9 | B1 | 1210

These binders were tested against AgLsb1 in the same assay as above.
Summary of the method: as §1

Row | Binder | SPOT peptide array binding signal intensity
10 | B1 | 58.8

These binders were tested against AgLsb4 in the same assay as above.
Summary of the method: as §1

Row | Binder | SPOT peptide array binding signal intensity
11 | B1 | 577

What follows are binders tested against AgMyo5 in the same assay as above.
Summary of the method: as §1

Row | Binder | SPOT peptide array binding signal intensity
12 | B1 | 2.5

The binders below were run against AgNbp2 in the same assay as above.
Summary of the method: as §1

Row | Binder | SPOT peptide array binding signal intensity
13 | B1 | 688

Each binder was assayed against AgRvs167 in the same assay as above.
Summary of the method: as §1

Row | Binder | SPOT peptide array binding signal intensity
14 | B1 | 6.17

The binders below were run against AgSho1 in the same assay as above.
Summary of the method: as §1

Row | Binder | SPOT peptide array binding signal intensity
15 | B1 | 426

These binders were tested against AgSla1-D1-D2 in the same assay as above.
Summary of the method: as §1

Row | Binder | SPOT peptide array binding signal intensity
16 | B1 | 428

What follows are binders tested against AgSla1-D3 in the same assay as above.
Summary of the method: as §1

Row | Binder | SPOT peptide array binding signal intensity
17 | B1 | 4.5

The binders below were run against CaAbp1-D1 in the same assay as above.
Summary of the method: as §1

Row | Binder | SPOT peptide array binding signal intensity
18 | B1 | 504

What follows are binders tested against CaAbp1-D2 in the same assay as above.
Summary of the method: as §1

Row | Binder | SPOT peptide array binding signal intensity
19 | B1 | 268

What follows are binders tested against CaBbc1 in the same assay as above.
Summary of the method: as §1

Row | Binder | SPOT peptide array binding signal intensity
20 | B1 | 86.8

The binders below were run against CaBem1-D1 in the same assay as above.
Summary of the method: as §1

Row | Binder | SPOT peptide array binding signal intensity
21 | B1 | 73.5

These binders were tested against CaBzz1-D1 in the same assay as above.
Summary of the method: as §1

Row | Binder | SPOT peptide array binding signal intensity
22 | B1 | 142

Each binder was assayed against CaBzz1-D2 in the same assay as above.
Summary of the method: as §1

Row | Binder | SPOT peptide array binding signal intensity
23 | B1 | 99.2

Each binder was assayed against CaCyk3 in the same assay as above.
Summary of the method: as §1

Row | Binder | SPOT peptide array binding signal intensity
24 | B1 | 118

These binders were tested against CaFus1 in the same assay as above.
Summary of the method: as §1

Row | Binder | SPOT peptide array binding signal intensity
25 | B1 | 4650

The binders below were run against CaHof1 in the same assay as above.
Summary of the method: as §1

Row | Binder | SPOT peptide array binding signal intensity
26 | B1 | 2.25

Each binder was assayed against CaHse1 in the same assay as above.
Summary of the method: as §1

Row | Binder | SPOT peptide array binding signal intensity
27 | B1 | 282

Each binder was assayed against CaLsb1 in the same assay as above.
Summary of the method: as §1

Row | Binder | SPOT peptide array binding signal intensity
28 | B1 | 79.2

These binders were tested against CaLsb4 in the same assay as above.
Summary of the method: as §1

Row | Binder | SPOT peptide array binding signal intensity
29 | B1 | 354

The binders below were run against CaMyo5 in the same assay as above.
Summary of the method: as §1

Row | Binder | SPOT peptide array binding signal intensity
30 | B1 | 77.2

What follows are binders tested against CaNbp2 in the same assay as above.
Summary of the method: as §1

Row | Binder | SPOT peptide array binding signal intensity
31 | B1 | 966

The binders below were run against CaRvs167 in the same assay as above.
Summary of the method: as §1

Row | Binder | SPOT peptide array binding signal intensity
32 | B1 | 274

Each binder was assayed against CaRvs167-3 in the same assay as above.
Summary of the method: as §1

Row | Binder | SPOT peptide array binding signal intensity
33 | B1 | 2180

What follows are binders tested against CaSho1 in the same assay as above.
Summary of the method: as §1

Row | Binder | SPOT peptide array binding signal intensity
34 | B1 | 1570

The binders below were run against CaSla1-D1-D2 in the same assay as above.
Summary of the method: as §1

Row | Binder | SPOT peptide array binding signal intensity
35 | B1 | 21

The binders below were run against CaSla1-D3 in the same assay as above.
Summary of the method: as §1

Row | Binder | SPOT peptide array binding signal intensity
36 | B1 | 487

Each binder was assayed against ScAbp1 in the same assay as above.
Summary of the method: as §1

Row | Binder | SPOT peptide array binding signal intensity
37 | B1 | 15

The binders below were run against ScBbc1 in the same assay as above.
Summary of the method: as §1

Row | Binder | SPOT peptide array binding signal intensity
38 | B1 | 4.75

These binders were tested against ScBem1-D1 in the same assay as above.
Summary of the method: as §1

Row | Binder | SPOT peptide array binding signal intensity
39 | B1 | 19

What follows are binders tested against ScBzz1-D1 in the same assay as above.
Summary of the method: as §1

Row | Binder | SPOT peptide array binding signal intensity
40 | B1 | 23

The binders below were run against ScBzz1-D2 in the same assay as above.
Summary of the method: as §1

Row | Binder | SPOT peptide array binding signal intensity
41 | B1 | 325

These binders were tested against ScCyk3 in the same assay as above.
Summary of the method: as §1

Row | Binder | SPOT peptide array binding signal intensity
42 | B1 | 210

The binders below were run against ScFus1 in the same assay as above.
Summary of the method: as §1

Row | Binder | SPOT peptide array binding signal intensity
43 | B1 | 3720

What follows are binders tested against ScHof1 in the same assay as above.
Summary of the method: as §1

Row | Binder | SPOT peptide array binding signal intensity
44 | B1 | 1.75

Each binder was assayed against ScHse1 in the same assay as above.
Summary of the method: as §1

Row | Binder | SPOT peptide array binding signal intensity
45 | B1 | 1750

Each binder was assayed against ScLsb1 in the same assay as above.
Summary of the method: as §1

Row | Binder | SPOT peptide array binding signal intensity
46 | B1 | 32

What follows are binders tested against ScLsb2 in the same assay as above.
Summary of the method: as §1

Row | Binder | SPOT peptide array binding signal intensity
47 | B1 | 5

Each binder was assayed against ScLsb3 in the same assay as above.
Summary of the method: as §1

Row | Binder | SPOT peptide array binding signal intensity
48 | B1 | 389

These binders were tested against ScLsb4 in the same assay as above.
Summary of the method: as §1

Row | Binder | SPOT peptide array binding signal intensity
49 | B1 | 60

The binders below were run against ScMyo3 in the same assay as above.
Summary of the method: as §1

Row | Binder | SPOT peptide array binding signal intensity
50 | B1 | 4

Each binder was assayed against ScMyo5 in the same assay as above.
Summary of the method: as §1

Row | Binder | SPOT peptide array binding signal intensity
51 | B1 | 5

Each binder was assayed against ScNbp2 in the same assay as above.
Summary of the method: as §1

Row | Binder | SPOT peptide array binding signal intensity
52 | B1 | 744

What follows are binders tested against ScPex13 in the same assay as above.
Summary of the method: as §1

Row | Binder | SPOT peptide array binding signal intensity
53 | B1 | 14.5

Each binder was assayed against ScRvs167 in the same assay as above.
Summary of the method: as §1

Row | Binder | SPOT peptide array binding signal intensity
54 | B1 | 26.2

Each binder was assayed against ScSho1 in the same assay as above.
Summary of the method: as §1

Row | Binder | SPOT peptide array binding signal intensity
55 | B1 | 2150

What follows are binders tested against ScSla1-D1-D2 in the same assay as above.
Summary of the method: as §1

Row | Binder | SPOT peptide array binding signal intensity
56 | B1 | 83.5

Each binder was assayed against ScSla1-D3 in the same assay as above.
Summary of the method: as §1

Row | Binder | SPOT peptide array binding signal intensity
57 | B1 | 57.8

What follows are binders tested against SpAbp1-D1 in the same assay as above.
Summary of the method: as §1

Row | Binder | SPOT peptide array binding signal intensity
58 | B1 | 132

The binders below were run against SpBbc1 in the same assay as above.
Summary of the method: as §1

Row | Binder | SPOT peptide array binding signal intensity
59 | B1 | 41

These binders were tested against SpBzz1-D1 in the same assay as above.
Summary of the method: as §1

Row | Binder | SPOT peptide array binding signal intensity
60 | B1 | 133

These binders were tested against SpBzz1-D2 in the same assay as above.
Summary of the method: as §1

Row | Binder | SPOT peptide array binding signal intensity
61 | B1 | 0.5

Each binder was assayed against SpCyk3 in the same assay as above.
Summary of the method: as §1

Row | Binder | SPOT peptide array binding signal intensity
62 | B1 | 92

The binders below were run against SpHof1 in the same assay as above.
Summary of the method: as §1

Row | Binder | SPOT peptide array binding signal intensity
63 | B1 | 315

The binders below were run against SpHof1-2 in the same assay as above.
Summary of the method: as §1

Row | Binder | SPOT peptide array binding signal intensity
64 | B1 | 91

The binders below were run against SpHof1-3 in the same assay as above.
Summary of the method: as §1

Row | Binder | SPOT peptide array binding signal intensity
65 | B1 | 872

Each binder was assayed against SpHse1 in the same assay as above.
Summary of the method: as §1

Row | Binder | SPOT peptide array binding signal intensity
66 | B1 | 910

Each binder was assayed against SpLsb1 in the same assay as above.
Summary of the method: as §1

Row | Binder | SPOT peptide array binding signal intensity
67 | B1 | 2

The binders below were run against SpLsb4 in the same assay as above.
Summary of the method: as §1

Row | Binder | SPOT peptide array binding signal intensity
68 | B1 | 210

Each binder was assayed against SpMyo1 in the same assay as above.
Summary of the method: as §1

Row | Binder | SPOT peptide array binding signal intensity
69 | B1 | 14

The binders below were run against SpNbp2 in the same assay as above.
Summary of the method: as §1

Row | Binder | SPOT peptide array binding signal intensity
70 | B1 | 1780

These binders were tested against SpPex13 in the same assay as above.
Summary of the method: as §1

Row | Binder | SPOT peptide array binding signal intensity
71 | B1 | 24

What follows are binders tested against SpRvs167 in the same assay as above.
Summary of the method: as §1

Row | Binder | SPOT peptide array binding signal intensity
72 | B1 | 21

These binders were tested against SpSla1-D1-D2 in the same assay as above.
Summary of the method: as §1

Row | Binder | SPOT peptide array binding signal intensity
73 | B1 | 5

These binders were tested against SpSla1-D3 in the same assay as above.
Summary of the method: as §1

Row | Binder | SPOT peptide array binding signal intensity
74 | B1 | 49
